The values below come from article PMC5869772, “Quantitative profiling of BATF family proteins/JUNB/IRF hetero-trimers using Spec-seq”.

The target in the test is T1, BATF3;JUNB (human;human, UniProt Q9NR55;P17275 1-127;148-347, |).
T1 sequence 1: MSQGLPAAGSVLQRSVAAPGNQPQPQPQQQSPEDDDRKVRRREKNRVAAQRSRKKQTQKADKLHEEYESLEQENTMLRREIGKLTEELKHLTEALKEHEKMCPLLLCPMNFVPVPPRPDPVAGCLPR
T1 sequence 2: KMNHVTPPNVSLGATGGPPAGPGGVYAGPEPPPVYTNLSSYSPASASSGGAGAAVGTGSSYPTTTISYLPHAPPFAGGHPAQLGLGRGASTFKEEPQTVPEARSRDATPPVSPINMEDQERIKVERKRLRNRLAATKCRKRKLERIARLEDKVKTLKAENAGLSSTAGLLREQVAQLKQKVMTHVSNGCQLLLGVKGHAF
Put plainly: Spec-seq (EMSA and sequencing of bound and unbound bands); 100 nM BATFx-JUNB, 1 uM dsDNA library, 50 mM K acetate, 20 mM Tris-acetate, 10 mM Mg acetate, 100 ug/ml BSA, pH 7.9, 10% glycerol, 30 min on ice; native 9% PAGE at 4 C; low values mean tight binding. To be noted: protein: recombinant;recombinant; tags: N-terminal mCherry-TEV, cleaved off;C-terminal 6His; copies: 1;1; dsDNA, one strand shown. Summed up: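 The protein, at 100 nM, was incubated with 1 μM double-stranded degenerate DNA library for 30 min on ice in NEB Cutsmart buffer with 10% glycerol, then resolved by native 9% PAGE at 4 °C. Excised bound and unbound bands were PCR-barcoded and Illumina-sequenced, and each sequence's relative binding energy in kT is −ln of its bound/unbound read-count ratio.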
For the sequence “GATAGTCTCATTTTCACCCCGTGAAATGAGCCAATTGTTCCATTACAGTATCTGT”, the binding signal was found to be 0.829 kT.

As for “GATAGTCTCATTTTCACCCCGTGAAATTCAGTCATTGTTCCATTACAGTATCTGT”, the binding signal is -0.0636 kT.

Consider “GATAGTCTCATTTTCACCCCGTGAAACTGTGTCATTGTTCCATTACAGTATCTGT”, for which the binding signal is -0.22 kT.

In the case of “GATAGTCTCATTTTCACCCCGTGAAAGCGAGTCATTGTTCCATTACAGTATCTGT”, the binding signal was -0.148 kT.
